This experiment addresses MTOR. Put plainly: pooled miR-30 sensor sort-seq; sequence = guide strand. As to conditions: shRNA.
For the sequence TATATTCTTCAACAGCAGCTAG, the sensor-assay potency score (higher = more potent) was -0.667.
Under TTAGAAGGAAAACAAACTCATG stands -1.25; under TTTGATGAGCAGCTCAACTTGC, 0.357.
Under TTTTGGGGAAACATATTGCAGC stands -1.1.
Under TATCCCTTGACAATTCTGCAGA stands -0.562.
For TTACTATGTTTCACTGTCCTGG, the sensor-assay potency score (higher = more potent) was -0.25.
TTTCATGGGATGTCGCTTGTTT: the sensor-assay potency score (higher = more potent) was 0.0185.
For TTTGTGTCCATCAGCCTCCAGT the value was -0.591.
The sequence TAAATCTCGACCATAGGCCTGA came in with a sensor-assay potency score (higher = more potent) of 0.425.
For TTTGGTATTTGTGTCCATCAGC the value was -0.533; for TATAATTGGTTCTTCGGTCAAA, -0.45; for TAGCATTGGTCAACATTCTTGT, 0.089.
With TTGAGTATTTGTTCTGCTCATA, the sensor-assay potency score (higher = more potent) is -0.623.
Under TCTCTGGAAACTTCTCTCGGGT stands -0.556.
Under TTGTTGGCTGCATTGTGCCGGG stands -0.403.
Under TTTAGTTGAGTATTTGTTCTGC stands 0.462; under ATAGCATTGGTCAACATTCTTG, -0.775.
In the case of TTATTCTGATACAACATGGTGT, the sensor-assay potency score (higher = more potent) is 0.00722.
As for TTCTTCTCCCTGTAGTCCCGGA, the sensor-assay potency score (higher = more potent) was -0.437.
Under TTGGGTCTCATCATTAACCAGG stands -0.739; under TTGACCACTGAAAACATCCCAG, 0.0557; under TAGGAATCCGTCCTCGTTCGGG, -0.165.
Turning to TTAGAAGCCACTGTCAGTGGGT, the sensor-assay potency score (higher = more potent) was 0.584.
In the case of TTCTCTGGAAACTTCTCTCGGG, the sensor-assay potency score (higher = more potent) is -0.303.

These data come from the OligoGym collection.
Note: reference of the scale not given here.
